Compound activity from PubChem.
PP1 inh – blocks human PP1-alpha phosphatase, a PP5 counter-screen | P62136 | purified PP1alpha, OMFP fluorescence | inhibition, % at 6.7 µM | 320,000 compounds, 0.9% hits;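 active means inhibition above the mean inhibition of all tested compounds plus 3 SD, computed separately for each screening campaign, cut at about 15% in these data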
PAFAH1B2 FP inh – inhibitors of human PAFAH1B2; inhibition, % at 3.39 µM; recombinant PAFAH1B2, FP-rhodamine activity probe, fluorescence polarization; P68402; 340,000 compounds, 1.2% hits;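 active means inhibition above the mean of all tested compounds plus 3 SD, cut at about 24% in these data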;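 further: 0% = enzyme with DMSO and 100% = wells lacking PAFAH1B2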
Target sequence (P68402 whole entry, looked up): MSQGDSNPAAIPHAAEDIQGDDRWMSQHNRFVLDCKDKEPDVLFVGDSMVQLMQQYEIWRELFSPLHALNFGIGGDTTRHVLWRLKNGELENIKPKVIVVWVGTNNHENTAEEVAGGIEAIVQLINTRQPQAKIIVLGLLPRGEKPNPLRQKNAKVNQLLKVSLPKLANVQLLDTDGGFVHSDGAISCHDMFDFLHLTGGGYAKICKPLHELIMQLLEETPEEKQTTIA
PAFAH1B3 FP inh – inhibitors of human PAFAH1B3 | recombinant PAFAH1B3, FP-rhodamine probe, fluorescence polarization | AID 492972 | 340,000 compounds, 0.28% hits | inhibition, % at 3.39 µM;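 active means inhibition above the screen-wide average of all tested compounds plus 3 SD, cut at about 25% in these data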;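 further: 0% = enzyme with DMSO only and 100% = wells lacking PAFAH1B3 protein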
Target sequence (Q15102 whole entry, looked up): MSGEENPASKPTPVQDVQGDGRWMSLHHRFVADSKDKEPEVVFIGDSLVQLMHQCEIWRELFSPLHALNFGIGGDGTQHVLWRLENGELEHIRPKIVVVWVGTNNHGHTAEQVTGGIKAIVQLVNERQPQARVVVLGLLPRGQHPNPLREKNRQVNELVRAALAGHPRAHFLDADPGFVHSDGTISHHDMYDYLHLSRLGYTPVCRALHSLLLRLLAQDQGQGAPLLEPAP
PP5 primary – PP5 (human) phosphatase inhibition; 320,000 compounds, 0.18% hits; inhibition, % at 6.7 µM; purified PP5c, OMFP substrate fluorescence; P53041;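 active means inhibition above the campaign's mean inhibition across all tested compounds plus 3 SD, cut at about 9.5% in these data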;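 further: 0% = DMSO only and 100% = 100 µM cantharidin control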
pPAFAH FP inh – pPAFAH (human) enzyme inhibition; Q13093; 330,000 compounds, 1.5% hits; AID 463082; recombinant pPAFAH, FP-rhodamine probe fluorescence polarization; inhibition, % at 3.39 µM;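 active means inhibition above the mean inhibition across the screen plus 3 SD, cut at about 25% in these data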;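 further: inhibitors block binding of the rhodamine activity-based probe so polarization drops; 0% = enzyme with DMSO and 100% = wells lacking pPAFAH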
PAFAH2 inh – PAFAH2 (human) inhibition. Q99487. 340,000 compounds, 0.99% hits. AID 492956. recombinant PAFAH2, FP-rhodamine activity probe, fluorescence polarization. inhibition, % at 3.39 µM;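 active means inhibition above the mean over all tested compounds plus 3 SD, cut at about 30% in these data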;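 further: inhibitors block probe labeling of enzyme so polarization drops; 0% = enzyme with DMSO and 100% = wells lacking PAFAH2 protein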
An asterisk follows results filed as active. Shown are actives, neighbours in structure and some others; about 3.4% of the full set was active somewhere.

How did COc1ccc2[nH]c3c(c2c1)CCN1C(=O)C(CC(=O)NC/C=C(\C)CCC=C(C)C)C[C@H](C(=O)N(C(C)C)C(C)C)[C@@]31C (some centres not stated) do in these assays?
PAFAH1B2 FP inh: 5; PAFAH1B3 FP inh: 7; pPAFAH FP inh: 26*; PAFAH2 inh: 7

How did Cc1ccc(NS(=O)(=O)c2ccc(C(=O)NC3CCN(Cc4ccccc4)CC3)cc2)cc1 do in these assays?
PAFAH1B2 FP inh: 4; PAFAH1B3 FP inh: 7; pPAFAH FP inh: 26*; PAFAH2 inh: -4

Results for COc1ccc(CCNc2nc(-c3ccncc3)cs2)cc1OC ?
PP1 inh: -1; PAFAH1B2 FP inh: 3; PAFAH1B3 FP inh: 2; PP5 primary: -1; pPAFAH FP inh: 7; PAFAH2 inh: 4

How did CCOC(=O)N1CCN(S(=O)(=O)c2c(C(=O)N3CCCCC3)c(C)n(C)c2C)CC1 do in these assays?
PP1 inh: -1; PAFAH1B2 FP inh: -7; PAFAH1B3 FP inh: 5; PP5 primary: 2; pPAFAH FP inh: -7; PAFAH2 inh: 0

Results for Cc1cnc(SCc2ccc(Cl)cc2Cl)[nH]c1=O ?
PP1 inh: 0; PAFAH1B2 FP inh: 27*; PAFAH1B3 FP inh: 11; PP5 primary: 1; pPAFAH FP inh: 6; PAFAH2 inh: 5

How did CCOC(=O)C1CCN(C(=O)CCN2C(=O)C3C4C=CC(C4)C3C2=O)CC1 (configuration not stated) do in these assays?
PP1 inh: 1; PAFAH1B2 FP inh: -2; PAFAH1B3 FP inh: -3; PP5 primary: 3; pPAFAH FP inh: 29*; PAFAH2 inh: 5

What do the screens show for `C=CC[n+]1ccc(/C=C2\C=Cc3cc(C)ccc3N2CC)c2ccccc21`?
PAFAH1B2 FP inh: -4; PAFAH1B3 FP inh: -3; PAFAH2 inh: 14

How did CC(C)Oc1ccc(S(=O)(=O)N2CCOCC2)cc1NC(=O)C1=NN(c2ccccc2)C(=O)CC1 do in these assays?
PAFAH1B2 FP inh: -1; PAFAH1B3 FP inh: 2; PAFAH2 inh: 3

Results for Cc1cc(N2CCCC2)ccc1/C=C1\NC(=S)N(C)C1=O ?
PP1 inh: -1; PAFAH1B2 FP inh: -2; PAFAH1B3 FP inh: -5; PP5 primary: 1; pPAFAH FP inh: 13; PAFAH2 inh: -44

What do the screens show for `CCOC(=O)c1c(-c2ccc(F)cc2)csc1NC(=O)C1CC=CCC1C(=O)O` (configuration not stated)?
PP1 inh: 0; PAFAH1B2 FP inh: 7; PAFAH1B3 FP inh: 5; PP5 primary: 3; pPAFAH FP inh: -6; PAFAH2 inh: 10

How did COc1cc(NC(C)CCCN)c2ncccc2c1 (configuration not stated) do in these assays?
PP1 inh: 16*; PAFAH1B2 FP inh: -2; PAFAH1B3 FP inh: 8; PP5 primary: 5; pPAFAH FP inh: -2; PAFAH2 inh: 5

What do the screens show for `O=c1[nH]c(C2CCN(S(=O)(=O)c3ccc4c(c3)OCCO4)CC2)nc2c1nnn2Cc1c(F)cccc1Cl`?
PP1 inh: 17*; PAFAH1B2 FP inh: -1; PAFAH1B3 FP inh: -10; PP5 primary: 4; pPAFAH FP inh: 1; PAFAH2 inh: -7

How did O=C(CSCc1ccc(Br)cc1)N1CCOCC1 do in these assays?
PP1 inh: -2; PAFAH1B2 FP inh: 26*; PAFAH1B3 FP inh: 3; PP5 primary: -3; pPAFAH FP inh: 5; PAFAH2 inh: 5

What do the screens show for `CCOc1ccc(S(=O)(=O)N2CCC(C(=O)NCCN3CCOCC3)CC2)cc1C`?
PP1 inh: -2; PAFAH1B2 FP inh: 7; PAFAH1B3 FP inh: 3; PP5 primary: 0; pPAFAH FP inh: 3; PAFAH2 inh: -7

Results for CC(C)(C)c1ccc(C(=O)Cn2nc(C(=O)O)c3ccccc3c2=O)cc1 ?
PP1 inh: 14; PAFAH1B2 FP inh: 0; PAFAH1B3 FP inh: 3; PP5 primary: 0; pPAFAH FP inh: 2; PAFAH2 inh: 4

What do the screens show for `O=C(c1cc(F)ccc1F)C1CCCN(C(=O)c2ccc3nccnc3c2)C1` (configuration not stated)?
PP1 inh: -1; PAFAH1B2 FP inh: -2; PAFAH1B3 FP inh: 5; PP5 primary: -1; pPAFAH FP inh: 8; PAFAH2 inh: 6

How did CCCCN(CCCNC(=O)C1CCN(S(=O)(=O)N2CCOCC2)CC1)c1ccccc1 do in these assays?
PP1 inh: 1; PAFAH1B2 FP inh: 2; PAFAH1B3 FP inh: -5; PP5 primary: 1; pPAFAH FP inh: 28*; PAFAH2 inh: 2

How did C=CCSc1nnc(NC(=O)C2CC(=O)N(Cc3ccc(C)cc3)C2)s1 (configuration not stated) do in these assays?
PP1 inh: 2; PAFAH1B2 FP inh: -1; PAFAH1B3 FP inh: 8; PP5 primary: 0; pPAFAH FP inh: 5; PAFAH2 inh: 0

How did Cc1cccn2c(=O)c3cc(C(=O)NCC4CCCO4)c(=N)n(C4CCCC4)c3nc12 (configuration not stated) do in these assays?
PP1 inh: -6; PAFAH1B2 FP inh: 3; PAFAH1B3 FP inh: -1; PP5 primary: 2; pPAFAH FP inh: 5; PAFAH2 inh: -2

How did Cc1ccc(C(=O)C2=C(O)C(=O)N(Cc3ccco3)C2c2cccc(Cl)c2)o1 (configuration not stated) do in these assays?
PP1 inh: 25*; PAFAH1B2 FP inh: 8; PAFAH1B3 FP inh: 2; PP5 primary: 0; pPAFAH FP inh: 5; PAFAH2 inh: 2

How did Cc1coc2c1C(=O)C(=O)c1c-2ccc2c(C)cccc12 do in these assays?
PP1 inh: 6; PAFAH1B2 FP inh: 21; PAFAH1B3 FP inh: 19; PP5 primary: 8; pPAFAH FP inh: 56*; PAFAH2 inh: 51*

What do the screens show for `COc1ccc(-c2csc(NC(=O)c3nc(-c4ccccc4)oc3C)n2)cc1`?
PP1 inh: 4; PAFAH1B2 FP inh: -2; PAFAH1B3 FP inh: -2; PP5 primary: 3; pPAFAH FP inh: 4; PAFAH2 inh: -1

Results for Cc1ccc(CSCC(=O)N(C)CC(=O)Nc2ccccc2C(F)(F)F)cc1 ?
PP1 inh: -1; PAFAH1B2 FP inh: -2; PAFAH1B3 FP inh: -6; PP5 primary: -1; pPAFAH FP inh: 1; PAFAH2 inh: 3

How did CC(Sc1nnc(Nc2ccccc2)s1)C(=O)Nc1nc(-c2ccccc2)cs1 (configuration not stated) do in these assays?
PP1 inh: 1; PAFAH1B2 FP inh: 3; PAFAH1B3 FP inh: 12; PP5 primary: 0; pPAFAH FP inh: -2; PAFAH2 inh: -7

How did Cc1ccccc1N=Cc1cccc(O)c1O do in these assays?
PP1 inh: 1; PAFAH1B2 FP inh: 9; PAFAH1B3 FP inh: 2; PP5 primary: 1; pPAFAH FP inh: 32*; PAFAH2 inh: 3

What do the screens show for `O=C(c1ccco1)N1CCN(Cc2cc(=O)c(OCc3ccccc3F)co2)CC1`?
PP1 inh: -3; PAFAH1B2 FP inh: 8; PAFAH1B3 FP inh: 9; PP5 primary: 3; pPAFAH FP inh: 4; PAFAH2 inh: 7

Results for Cc1ccc(CN2CC(C(=O)Nc3nnc(SCc4c(Cl)cccc4Cl)s3)CC2=O)cc1 (configuration not stated) ?
PP1 inh: 16*; PAFAH1B2 FP inh: -1; PAFAH1B3 FP inh: -2; PP5 primary: 4; pPAFAH FP inh: 17; PAFAH2 inh: 22

Results for Cc1ccc(S(=O)(=O)N2CCN(C(=O)CC(C)n3cncn3)CC2)cc1C (configuration not stated) ?
PP1 inh: 3; PAFAH1B2 FP inh: 0; PAFAH1B3 FP inh: 3; PP5 primary: 1; pPAFAH FP inh: 2; PAFAH2 inh: -4
